# HT1080NT lethal: kills 2HG-producing HT-1080-NT fibrosarcoma cells | Potency, µM (top dose mostly 46.1 µM), inactives show top-dose activity, negative = less viability, most hits filed as cytotoxic | HT-1080-NT fibrosarcoma viability, CellTiter-Glo ATP luminescence, 48 h | 360,000 tested, 1.6% active;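 also: NT is the 2HG producing partner of a matched IDH1 knockdown line; 0% = DMSO-treated cells and -100% = media-only wells without cells; nearly all actives have a fitted effect of over 55% in size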
#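 HT-1080-NT; 750 cells/well; 5% FBS RPMI; 48 h compound, 37 degrees C; CellTiter-Glo luminescence; curve fitting and curve-class assignment.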
# ATXN2 expr inh: inhibitors of ATXN2 expression. HEK-293 ATXN2-luciferase reporter, luminescence, 24 h. Potency, µM (doses to about 57 µM), without a hit: top-dose activity change, negative = inhibition, actives largely listed as inhibitors. 360,000 tested, 0.72% active; also: % is scaled to controls: 0 for no effect and ±100 for the full control effect; nearly all actives have a fitted effect of over 55% in size
#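 ATXN2-luciferase reporter cells (luciferase flanked by upstream and downstream ATXN2 gene portions) were treated 24 h at 37 °C with compounds at up to 57 uM. SteadyGlo luminescence gave expression; GF-AFC fluorescence gave viability.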
# HepG2 viability: kills HepG2 cells in TGF-b inhibitor counter-screen | HepG2 CAGA-GFP viability, ATP luminescence, 18 h | Potency, µM (top dose mostly 46.1 µM), for inactives: at the top dose activity change, negative = cytotoxicity, most hits filed as cytotoxic | 410,000 tested, 0.76% active | AID 588856
#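 HepG2 CAGA-GFP cells (1000/well, DMEM with 1% FBS) received compound, then TGF-beta at 500 pg/mL final, and were incubated 18 hours at 37 degrees C. Viability was read by CellTiter-Glo luminescence. Media-only wells were set as complete cell-killing and DMSO as no toxicity.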
# S2 tox: reduces viability in counter-screen for ATXN expression inhibitors | S2 cells (HEK-293 line with an ATXN2-luciferase reporter) viability, CellTiter-Fluor protease fluorescence, 24 h | Potency, µM (highest dose often 56.7 µM), actives largely listed as cytotoxic | 400,000 tested, 0.49% active; also: nearly all actives have a fitted effect of over 40% in size
# HT1080 IDH1KD tx: toxicity to HT-1080 IDH1 knockdown cells (counter line). HT-1080 IDH1 knockdown viability, ATP luminescence, 48 h. Potency, µM (highest dose often 46.1 µM), for the others: at the top dose activity, negative = toxicity, actives largely listed as cytotoxic. 360,000 tested, 2% active. AID 686971;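 also: 0% = DMSO wells and -100% = cell-free medium wells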
#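 HT-1080-IDH1KD cells (IDH1 knocked down), 750/well in RPMI with 5% FBS, treated with compound 48 h at 37 degrees C. Viability by CellTiter-Glo luminescence, normalised to DMSO and no-cell wells; concentration-response curves classed.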
# TGFb inhibitor: inhibitors of TGF-b signaling | AID 588855 | Potency, µM (highest dose often 46.1 µM), inactives show at the top dose activity, negative = inhibition, usual class: inhibitors | 410,000 tested, 1.2% active | HepG2 CAGA-GFP TGF-b/SMAD3 reporter, GFP fluorescence, 18 h; TGF-beta stimulated, 500 pg/mL final; also: % is scaled to controls: 0 for no effect and ±100 for the full control effect; nearly all actives have a fitted effect of over 65% in size
#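 Smad-responsive CAGA-GFP expression was quantified in HEPG2 cells exposed to compounds and 500 pg/mL final TGF-beta for 18 h at 37 degrees C; unstimulated wells defined full inhibition.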
# The depositor's hits bear a star; i = inactive; u = inconclusive; x = no result shown; [ ] = another dose, or the depositor's remark. Rows were chosen to be rich in hits. Some 3.9% of all compounds tested hit in one or more screens of this group. Calls follow the shape of the dose curve; as a rule, active = well fitted curve in the direction sought with a large enough effect; inconclusive = small, poorly fitted or top-dose-only effect, or another doubt; inactive = no such curve, though single readings can be large; an effect the other way counts as inactive or inconclusive. Potency is read from the fitted curve at half-maximal effect.
SMILES,HT1080NT lethal,ATXN2 expr inh,HepG2 viability,S2 tox,HT1080 IDH1KD tx,TGFb inhibitor
c1ccc(C2=Nc3c(ccc4ccccc34)C(c3ccncc3)=NN2)cc1,u,u,33%,x,21µM*,u
Cc1n[nH]c(C)c1C(=O)CC1(O)C(=O)N(CCc2ccccc2)c2ccc(Cl)cc21 (stereo not given),-27%,-10%,-7%,i,-19%,-35%
COCCCN1C(=O)c2[nH]nc(-c3ccccc3O)c2C1c1cccc(Cl)c1 (stereo not given),26µM*,-16%,-9%,u,u,-14%
COc1cc(/C=N/Nc2snc(SC)c2C#N)cc(OC)c1OC,u,3.2µM*,-25%,u,4.6µM*,u
O=C(Cc1ccccc1)N(Cc1cccnc1)c1nc2ccc(F)cc2s1,x,x,-33%,x,x,u
COc1ccccc1NC(=O)C1=C(C)Nc2nc3ccccc3n2C1c1ccccc1Cl (stereo not given),x,4%,-4%,i,x,-5%
O=C(NC(c1ccc(Cl)cc1)c1cc(Cl)c2cccnc2c1O)c1cccnc1 (stereo not given),u,u,-11%,i,3.3µM*,u
CC(=O)Nc1ccc(NC(=O)Nc2cccc(Cl)c2)cc1,-1%,24%,2%,i,-19%,-2%
CCOC(=O)c1c(NC(=O)CSc2nnnn2-c2ccccc2)sc2c1CC(C)(C)NC2(C)C,u,u,-36%,u,23µM*,-24%
Cc1ccc(NS(=O)(=O)c2ccc(-c3cnc(C4CC4)o3)cc2)cc1N(C)C,x,u,-32%,i,x,10µM*
O=C(Nc1ccc(N2CCN(C(=O)c3cccs3)CC2)cc1)c1ccccc1F,-26%,-24%,6%,i,-19%,-14%
O=C(N/N=C/c1cccc([N+](=O)[O-])c1)c1cccc2cc[nH]c12,-9%,-15%,-30%,i,-4%,9%
NC(=O)CC(NC(=O)c1ccc(Br)cc1)c1ccc(N2CCN(c3ccccc3)CC2)c([N+](=O)[O-])c1 (stereo not given),5%,-14%,-17%,i,0%,u
CCC1(C2CCN(C(=O)c3ccc4ccccc4c3)CC2)NC(=O)N(CCc2scnc2C)C1=O (stereo not given),x,x,x,i,x,x
C=CCn1nc([N+](=O)[O-])nc1Sc1cccc2cccnc12,u,22µM*,5.6µM*,x,u,3.2µM*
O=C(CS(=O)(=O)c1ccccc1)Nc1ncc([N+](=O)[O-])s1,11%,-13%,4%,u,14%,0%
COc1ccc(/C=N/Nc2cc(N3CCCC3)nc(N3CCCC3)n2)cc1,13µM*,14µM*,-70%,28µM*,16µM*,u
O=C(CCSCc1cccc(Cl)c1)N1CCN(c2ccc(Cl)cc2)CC1,x,x,-39%,x,x,u
CC1(C(=O)Nc2cccc(OC(F)(F)F)c2)Cc2c(-c3ccc4c(c3)OCO4)ccnc2O1 (stereo not given),u,0%,-30%,i,16µM*,u
NC(=O)COc1ccc(Nc2nnc(-c3ccc(O)cc3)c3ccccc23)cc1,5%,-6%,-5%,i,-2%,-4%
Cc1cc2c(F)c(Oc3ncnn4cc(OC[C@@H](C)O)c(C)c34)ccc2[nH]1,x,51%,x,x,x,x
COc1ccccc1-c1sc2ccccc2c1-c1ccc(OCCN2CCCCC2)cc1,u,-7%,11µM*,x,u,u
COc1cccc(-c2sc3ccccc3c2-c2ccc(OCCN(C)C)cc2)c1,u,22µM*,11µM*,x,16µM*,u
CC(C)NC(=O)CSc1nc2ccccc2c(=O)n1Cc1ccc(C(=O)NC(C)C)cc1,x,6%,-10%,i,x,-1%
COc1ccccc1NC(=O)CN1CCN(CC(=O)Nc2ccc(C)c(F)c2)CC1,5%,-22%,-6%,i,-14%,-13%
SMILES,HT1080NT lethal,ATXN2 expr inh,HepG2 viability,S2 tox,HT1080 IDH1KD tx,TGFb inhibitor
CCOC(=O)CC(NC(=O)Cn1nnc(-c2ccc(C(F)(F)F)cc2)n1)c1ccc(C)cc1 (stereo not given),x,1%,-12%,i,x,22%
Cc1cccc(N2CCN(C(=O)c3cccc(N4CCCC4=O)c3)C(C)C2)c1 (stereo not given),u,x,11%,i,2.6µM*,18%
CC(C)(C)[C@H]1CCC(=O)N(CCSc2ccc(Br)cc2)CC1,x,x,-64%,x,x,u
COc1ccc2oc(C(=O)NCCc3ccccc3)c(C)c2c1,4%,4.5µM*,-9%,i,-2%,-1%
CNC(=S)N/N=C/c1ccccc1Cl,3%,11%,4%,i,6%,6%
COc1ccc2c(c1)C(CC(=O)NN)CCC2 (stereo not given),7.3µM*,0%,2%,u,1.6µM*,0%
COc1ccc(OCCNC2CCCC2)cc1,3%,x,-1%,u,0%,11%
CCC(C)S(=O)(=O)c1oc(-c2cccs2)nc1S(=O)(=O)c1ccccc1 (stereo not given),x,x,2µM*,x,x,1.1µM*
Cc1cc(NC(=O)CN2C(=O)C(C)(C)c3ccccc32)ccc1Br,x,u,-58%,u,x,u
Cc1cccc(C(=O)NC(=S)NNC(=O)c2ccc(Cl)cc2)c1,u,-38%,-41%,u,8.2µM*,u
COc1ccc(-c2c(C)nc3c(-c4ccsc4)cnn3c2N)cc1,-1%,x,-2%,u,0%,16%
CCN(CC)c1ccc(NC2=C(Cl)C(=O)c3ccccc3C2=O)cc1,u,20µM*,-50%,10µM*,u,u
CN(C)C(=O)CCC(=O)NCC1Cc2cccc(-c3ccccc3C(F)(F)F)c2O1 (stereo not given),x,x,x,i,x,x
Cc1c(CC(=O)NCCc2ccccc2)c(=O)oc2c(C)c3occ(C(C)(C)C)c3cc12,x,x,-29%,x,x,u

# Screening results (PubChem)
